Test [1] can be described thus: small molecules captured by biotinylated probe aFSTL3 – biochemical, small-molecule microarray, fluorescence 635/667, stem cell growth factor project, primary screen (AID 1064).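 Also: measures binding of the biotinylated anti-FSTL3 antibody to printed compounds.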 Conditions: higher = more signal.
The nature of test [2]: binders from COS7 lysate, DM2A8 probe, primary screen, torsin A project, cell lysate, small-molecule microarray, fluorescence 635/667 (AID 1065). Conditions: higher = more signal, COS7 lysate expressing mutant human TOR1A.
Test [3] in a line: small molecules captured by biotinylated probe aFGF2 – biochemical, small-molecule microarray, fluorescence 635/667, stem cell growth factor project, primary screen (AID 1067).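 Also: measures binding of biotinylated aFGF2 protein to printed compounds on slides; z-score merges feature fluorescence and signal-to-noise across triplicate slides.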 Conditions: higher = more signal.
The nature of test [4]: small molecules captured by biotinylated probe aFGF10 – biochemical, small-molecule microarray, fluorescence 635/667, stem cell growth factor project, primary screen (AID 1071).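 Also: score merges 667 nm spot intensity and signal to noise from triplicate slides.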 The following applies: higher = more signal.
The target in test [5] is Neurogenic locus notch homolog protein 2 (Homo sapiens) (UniProt Q04721). The test is described as follows: small molecules binding Notch2 protein – biochemical, small-molecule microarray, 635 nm fluorescence, stem cell growth factors, primary screen (AID 1073). The following applies: higher = more signal.
The target in test [6] is Pro-neuregulin-1, membrane-bound isoform (Homo sapiens) (UniProt Q02297). The test is described as follows: small molecules binding neuregulin-1 protein – biochemical, small-molecule microarray, fluorescence 635/667, psychiatric disease protein project, primary screen (AID 1075).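 Also: score combines 667 nm spot fluorescence with signal to noise.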 Conditions: NRG1 binding, 635 nm fluorescence, higher = more signal.
Chain of Pro-neuregulin-1, membrane-bound isoform (Homo sapiens) (Q02297 whole entry, looked up, the tested form may be a part, canonical isoform): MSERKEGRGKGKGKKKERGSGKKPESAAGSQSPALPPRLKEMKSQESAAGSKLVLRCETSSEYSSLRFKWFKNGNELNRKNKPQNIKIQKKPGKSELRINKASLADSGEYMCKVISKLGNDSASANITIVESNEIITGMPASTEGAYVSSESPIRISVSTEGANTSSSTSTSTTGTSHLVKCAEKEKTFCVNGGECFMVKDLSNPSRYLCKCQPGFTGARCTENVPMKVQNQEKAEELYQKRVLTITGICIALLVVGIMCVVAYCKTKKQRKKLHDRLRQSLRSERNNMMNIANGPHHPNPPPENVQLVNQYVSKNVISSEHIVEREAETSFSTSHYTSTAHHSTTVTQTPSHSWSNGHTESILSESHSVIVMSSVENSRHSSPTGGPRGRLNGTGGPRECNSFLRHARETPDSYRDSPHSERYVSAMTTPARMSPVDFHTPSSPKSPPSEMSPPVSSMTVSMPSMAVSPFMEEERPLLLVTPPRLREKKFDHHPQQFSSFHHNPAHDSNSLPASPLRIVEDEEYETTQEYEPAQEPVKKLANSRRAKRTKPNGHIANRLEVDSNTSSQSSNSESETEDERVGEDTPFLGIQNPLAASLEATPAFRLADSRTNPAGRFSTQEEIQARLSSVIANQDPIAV
The test system of test [7] is Neuregulin-1 EGF-like domain. The test is described as follows: small molecules binding NRG1 EGF domain – biochemical, small-molecule microarray, 635 nm fluorescence, primary screen (AID 1081).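 Also: binding of the protein to compounds printed on small-molecule microarray slides.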 The following applies: higher = more signal.
Test [8] can be described thus: FRG1 expression reporter modulators in myotubes – cell-based, C2C12 myotubes, firefly/Renilla luciferase, luminescence, FRG1 inhibition for FSHD, primary screen (AID 1084). The following applies: FRG1 promoter luciferase, higher = more signal, called active from +8 up or from −8 down.
Test [9] is described as follows: small molecules captured by biotinylated probe aFST – biochemical, small-molecule microarray, fluorescence 635/667, stem cell growth factor project, primary screen (AID 1086).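 Also: score merges 667 nm fluorescence with signal-to-noise of each printed compound spot.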 The following applies: higher = more signal.
Test [10] can be described thus: binders of probe aHhip on microarray, primary screen, stem cell growth factor project, biochemical, small-molecule microarray, fluorescence 635/667 (AID 1087).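 Also: score merges spot fluorescence at 667nm with spot signal to noise ratio.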 The following applies: higher = more signal.
Test [11] relates to PRMT1 (protein arginine N-methyltransferase 1). The test is described as follows: small molecules binding arginine methyltransferase PRMT1 – biochemical, small-molecule microarray, 635 nm fluorescence, primary screen (AID 1088).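 Also: binding of Prmt1 protein to compounds spotted on small-molecule microarray slides.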 Conditions: higher = more signal.
A short description of test [12]: growth effects on S. cerevisiae YJM789 – YJM789 clinical isolate, OD600, 24 h, basal, primary screen (AID 1089).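 Also: growth of clinical yeast isolate S. cerevisiae YJM 789 seeded 1000 cells per well; test concentration not given here.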 Conditions: higher = more signal, called active from +8 up or from −8 down.
Test [13] is described as follows: S. pombe growth modifiers, basal conditions – strain 972, OD600, 24 h, no modulator, primary screen (AID 1090).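 Also: basal condition with compound alone and no growth modifier present; test concentration not given here.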 The following applies: S. pombe 972 growth, higher = more signal, called active from +8 up or from −8 down.
Test [14] in a line: budding yeast growth modifiers under rapamycin – strain BY4716, OD600, 96 h, primary screen (AID 1091). Also: test concentration not given here. Conditions: S. cerevisiae BY4716 + rapamycin, higher = more signal, called active from +8 up or from −8 down.
The target in test [15] is Torsin-1A-interacting protein 2 (Homo sapiens) (UniProt Q8NFQ8). Kind of test: small molecules binding lysate-expressed LULL1 – cell lysate, human LULL1 lysate, 635/667 nm fluorescence, primary screen (AID 1092).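 Also: probe is lysate of COS7 cells overexpressing human LULL1; score merges per-feature 667 nm fluorescence with signal-to-noise.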 Conditions: small-molecule microarray, hLULL1 lysate binding, 635 nm fluorescence; higher = more signal.
Chain of Torsin-1A-interacting protein 2 (Homo sapiens) (Q8NFQ8 whole entry, looked up): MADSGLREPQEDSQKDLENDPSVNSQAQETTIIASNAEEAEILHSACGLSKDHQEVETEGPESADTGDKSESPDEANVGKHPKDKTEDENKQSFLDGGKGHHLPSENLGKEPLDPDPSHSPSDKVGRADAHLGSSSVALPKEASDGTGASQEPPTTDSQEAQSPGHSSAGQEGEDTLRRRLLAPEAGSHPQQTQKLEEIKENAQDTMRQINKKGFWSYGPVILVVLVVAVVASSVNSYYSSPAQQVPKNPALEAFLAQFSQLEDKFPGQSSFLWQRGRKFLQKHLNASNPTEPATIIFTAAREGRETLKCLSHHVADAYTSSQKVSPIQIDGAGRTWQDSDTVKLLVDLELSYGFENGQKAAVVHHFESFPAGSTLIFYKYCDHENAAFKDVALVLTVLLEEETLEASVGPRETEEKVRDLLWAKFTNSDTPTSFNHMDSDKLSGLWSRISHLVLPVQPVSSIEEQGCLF
Test [16] in a line: optical density change of DRC41 E. coli – strain DRC41, OD650, 24 h, E. coli filamentation project, primary screen (AID 1093).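 Also: MC1000 strain lacking acrAB efflux and sulA so SOS filamentation is blocked; test concentration not given here.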 The following applies: E. coli DRC41 growth, higher = more signal, called active from +8 up or from −8 down.
Test [17] is described as follows: probe aLefty2 binding to arrayed compounds – biochemical, biotinylated probe, 635/667 nm fluorescence, primary screen (AID 1094).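 Also: score merges spot fluorescence near 667 nm with spot signal-to-noise ratio.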 The following applies: small-molecule microarray, higher = more signal.
The test system of test [18] is Noggin (protein binding on small-molecule microarray). Kind of test: small molecules binding Noggin protein – biochemical, 635/667 nm fluorescence, primary screen (AID 1095).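 Also: score merges 667 nm feature fluorescence with signal to noise over triplicate slides.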 Conditions: 635 nm fluorescence, higher = more signal.
For test [19], the target named is Neurogenic locus notch homolog protein 3 (Homo sapiens) (UniProt Q9UM47). Kind of test: small molecules binding NOTCH3 protein – biochemical, 635/667 nm fluorescence, primary screen (AID 1096). The following applies: small-molecule microarray, 635 nm fluorescence, higher = more signal.
Chain of Neurogenic locus notch homolog protein 3 (Homo sapiens) (Q9UM47 whole entry, looked up): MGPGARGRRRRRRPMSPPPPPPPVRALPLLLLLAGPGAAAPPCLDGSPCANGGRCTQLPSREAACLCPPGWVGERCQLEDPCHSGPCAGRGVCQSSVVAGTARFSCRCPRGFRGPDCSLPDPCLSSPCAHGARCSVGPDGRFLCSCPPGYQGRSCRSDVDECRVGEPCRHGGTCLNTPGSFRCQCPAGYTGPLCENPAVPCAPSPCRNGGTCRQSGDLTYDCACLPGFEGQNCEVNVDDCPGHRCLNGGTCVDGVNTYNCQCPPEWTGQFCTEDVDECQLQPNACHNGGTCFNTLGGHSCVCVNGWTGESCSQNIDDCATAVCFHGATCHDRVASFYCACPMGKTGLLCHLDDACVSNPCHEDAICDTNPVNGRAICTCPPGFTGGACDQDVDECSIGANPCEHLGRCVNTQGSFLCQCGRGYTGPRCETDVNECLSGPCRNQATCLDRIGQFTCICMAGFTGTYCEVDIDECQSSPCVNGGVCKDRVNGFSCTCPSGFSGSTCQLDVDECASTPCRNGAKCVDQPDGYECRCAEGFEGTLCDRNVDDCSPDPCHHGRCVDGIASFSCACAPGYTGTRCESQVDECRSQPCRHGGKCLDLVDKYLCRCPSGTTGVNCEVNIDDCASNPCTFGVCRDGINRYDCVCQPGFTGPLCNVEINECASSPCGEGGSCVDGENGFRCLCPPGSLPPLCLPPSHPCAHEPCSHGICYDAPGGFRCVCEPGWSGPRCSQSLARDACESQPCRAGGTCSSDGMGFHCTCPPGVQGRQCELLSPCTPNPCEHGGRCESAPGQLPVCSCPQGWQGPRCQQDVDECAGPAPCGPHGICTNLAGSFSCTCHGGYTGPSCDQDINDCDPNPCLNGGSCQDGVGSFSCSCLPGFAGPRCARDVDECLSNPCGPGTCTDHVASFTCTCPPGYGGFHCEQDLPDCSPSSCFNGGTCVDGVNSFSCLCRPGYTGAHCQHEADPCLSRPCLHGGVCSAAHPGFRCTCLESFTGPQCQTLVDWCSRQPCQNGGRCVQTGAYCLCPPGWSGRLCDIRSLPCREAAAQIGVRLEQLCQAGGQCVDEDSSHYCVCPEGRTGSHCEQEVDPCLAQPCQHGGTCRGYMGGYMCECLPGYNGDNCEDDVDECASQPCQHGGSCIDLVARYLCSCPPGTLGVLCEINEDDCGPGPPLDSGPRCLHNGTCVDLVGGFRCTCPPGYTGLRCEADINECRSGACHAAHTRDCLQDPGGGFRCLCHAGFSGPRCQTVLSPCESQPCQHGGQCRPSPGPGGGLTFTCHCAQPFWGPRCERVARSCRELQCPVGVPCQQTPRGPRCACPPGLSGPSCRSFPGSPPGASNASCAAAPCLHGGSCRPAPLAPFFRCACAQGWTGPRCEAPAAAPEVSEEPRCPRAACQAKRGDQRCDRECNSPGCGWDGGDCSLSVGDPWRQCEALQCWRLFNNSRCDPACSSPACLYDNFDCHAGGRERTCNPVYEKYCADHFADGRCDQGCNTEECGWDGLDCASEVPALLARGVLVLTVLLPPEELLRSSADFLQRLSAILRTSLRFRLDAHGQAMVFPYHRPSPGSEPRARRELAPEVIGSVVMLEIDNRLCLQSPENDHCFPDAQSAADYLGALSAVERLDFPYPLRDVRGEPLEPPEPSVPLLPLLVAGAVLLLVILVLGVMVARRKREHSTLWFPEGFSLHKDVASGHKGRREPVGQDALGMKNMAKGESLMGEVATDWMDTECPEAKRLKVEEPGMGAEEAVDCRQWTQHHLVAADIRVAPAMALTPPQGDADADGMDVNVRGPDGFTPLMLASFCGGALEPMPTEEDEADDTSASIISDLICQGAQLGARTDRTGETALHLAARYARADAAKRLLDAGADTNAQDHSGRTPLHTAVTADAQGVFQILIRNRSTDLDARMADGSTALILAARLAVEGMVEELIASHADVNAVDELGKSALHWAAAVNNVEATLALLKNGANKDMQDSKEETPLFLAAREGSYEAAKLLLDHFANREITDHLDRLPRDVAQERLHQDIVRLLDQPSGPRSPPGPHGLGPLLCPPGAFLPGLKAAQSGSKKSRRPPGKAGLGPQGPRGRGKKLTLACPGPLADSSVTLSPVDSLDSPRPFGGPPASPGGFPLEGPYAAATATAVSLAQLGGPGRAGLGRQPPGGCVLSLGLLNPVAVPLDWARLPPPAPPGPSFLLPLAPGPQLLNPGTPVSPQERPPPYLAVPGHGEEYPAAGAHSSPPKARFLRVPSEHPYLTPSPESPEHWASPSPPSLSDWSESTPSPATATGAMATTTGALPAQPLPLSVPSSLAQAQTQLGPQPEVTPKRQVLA
Test [20] can be described thus: probe aEGFR binding to arrayed compounds – biochemical, biotinylated probe, 635/667 nm fluorescence, primary screen (AID 1097).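 Also: probe is a biotinylated anti-EGFR antibody binding compounds printed on slides; score combines fluorescence near 667 nm and signal to noise of each spot.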 The following applies: small-molecule microarray, higher = more signal.

“And” between values parts separate entries of the source, which are not always exact repeats. Equal entries are not always repeated. More than one record can exist for a structure, and the calls need not agree. The source made the active and inactive calls.

For the compound `CC(C)OC(=O)C=C1C[C@@H](c2ccccc2)O[C@@H](c2ccccc2)O1`, the composite z-score in [1] was -0.682 and -0.0971; in test [2] it was 0.935 and 1.2; in test [3], -0.0695 and 0.0305; in test [4] it was 1.04 and 1.05; in test [5], 1.45 and 1.59; in test [6], 0.482 and 1.23. The composite z-score in test [7] was 1.1 and 1.18; in test [9] it was 0.904 and 0.743; in test [10], 0.194 and 0.126; in test [11], 1.5 and 1.54; in [15], 3.33 and 3.12; in test [17] it was 0.0528 and 0.269. For the same compound, the composite z-score in test [18] is 1.09 and 0.798; in test [19], 1.09 and 1.13; in [20], 0.302 and 0.366. Further, the z-score in [8] is -0.778 (inactive) and -0.828 (inactive); in [12] it was -0.023 (inactive) and 0.548 (inactive); in [13], -4.66 (inactive) and -7.08 (inactive); in test [14], -0.793 (inactive) and 0.632 (inactive); in test [16], 0.551 (inactive) and 0.884 (inactive).
`COC(=O)C1=C(C)N(Cc2ccccc2)C2=C(C(=O)c3ccccc3)[C@H](c3ccccc3)[C@@](O)(C(=O)OC)C(=O)N2[C@@H]1c1ccccc1`: the composite z-score was -0.195 and -0.325 in [1]; -0.16 and 0.0962 in test [2]; -0.0759 and -0.0691 in [3]; 0.429 and 0.387 in test [4]; 0.98 and 0.272 in test [5]; 0.296 and -0.085 in test [6]. Also, the composite z-score in test [7] was 0.672 and 0.253; in [9] it was 0.128 and 0.0478; in test [10] it was -0.236 and 0.625; in test [11], 0.518 and 0.722; in test [15], 0.886 and 0.23; in test [17], 0.0039 and -0.115. Further, the composite z-score in test [18] is 0.495 and 0.653; in [19] it was 0.858 and 0.808; in test [20], 0.127 and -0.123. The z-score is -0.363 (inactive) and 0.429 (inactive) in test [8]; 0.504 (inactive) and 0.653 (inactive) in [12]; -0.413 (inactive) and -0.0902 (inactive) in test [13]; 34.6 (active) and 0.863 (inactive) in [14]; 0.591 (inactive) and 0.311 (inactive) in test [16].
For the compound `Cc1ccc(S(=O)(=O)N[C@@H]2COC(=O)CC=C[C@@H](C)[C@@H]3C=C[C@H](O)[C@@H](COC(=O)CC=C[C@H]2C)O3)cc1`, the composite z-score in test [1] was -0.534 and -0.776; in [2] it was 1.1 and 0.792; in test [3], -0.131 and -0.175; in [4], 0.0127 and 0.11; in [5] it was -0.557 and 0.111; in test [6], -0.22 and -0.195. For the same compound, the composite z-score in test [7] is 0.0077 and 0.324; in test [9], 0.101 and 0.0406; in [10], 0.0243 and -0.26; in [11], 0.438 and 0.385; in test [15], -0.0372 and -0.0592; in test [17], -0.185 and -0.162. Moreover, the composite z-score in [18] is 0.902 and 0.305; in test [19], -0.0571 and 0.584; in [20], -0.072 and -0.112. The z-score was 0.132 (inactive) and 0.646 (inactive) in test [8]; -0.147 (inactive) and -0.184 (inactive) in test [12]; -0.349 (inactive) and -0.549 (inactive) in [13]; -0.564 (inactive) and -0.784 (inactive) in [14]; 0.651 (inactive) and -0.667 (inactive) in [16].
With `COC(=O)C1=C(C)N(Cc2ccccc2)[C@]23O[C@](C(=O)OC)(C(=O)N2[C@@H]1c1ccccc1)[C@@H](C(=O)OC)[C@H]3C(=O)OC`, the composite z-score in [1] is 0.202 and -0.441; in test [2], -0.295 and -0.1; in test [3] it was -0.112 and -0.0712; in [4], -0.204 and 0.255; in [5], -0.481 and 0.25; in [6], 0.943 and -0.386. For the same compound, the composite z-score was 0.393 and 0.208 in test [7]; -0.243 and -0.0583 in [9]; -0.137 and -0.189 in test [10]; -0.584 and 0.5 in test [11]; 0.19 and 0.0032 in test [15]; -0.277 and -0.259 in test [17]. Further, the composite z-score in test [18] is -0.803 and 0.77; in test [19] it was -1.21 and 0.287; in test [20], -0.173 and -0.115. In addition, the z-score in test [8] was -0.125 (inactive) and -0.101 (inactive); in test [12] it was 0.464 (inactive) and 0.457 (inactive); in test [13] it was -0.0252 (inactive) and -0.671 (inactive); in [14], 0.667 (inactive) and 0.334 (inactive); in [16], 0.305 (inactive) and 0.28 (inactive).
